GPT2 inhibitor = GPT2 alanine aminotransferase inhibition; 100,000 compounds, 0.25% hits; Q8TD30; Recombinant GPT2, coupled pyruvate oxidase/HRP Amplex Red fluorescence; AID 1671188; Potency, µM (highest dose often 57.7 µM), without a hit: at the top dose activity change, negative = inhibition, actives largely listed as inhibitors; note: nearly all actives have a fitted effect of over 60% in size
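Inhibition is scored from Amplex Red fluorescence generated when pyruvate oxidase and HRP act on pyruvate released by GPT2. Reactions contain 10ng/uL enzyme, 250uM a-KG and 2mM L-alanine and run 30 min at room temperature.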
hNpr1 antagonist = antagonists of human natriuretic peptide receptor Npr1 | P16066 | HEK293 hNpr1 GloSensor cGMP, ANP-stimulated luminescence | 76,000 compounds, 1.6% hits | Potency, µM (highest dose often 46.3 µM), inactives show top-dose activity change, negative = inhibition, usual class: inhibitors; calls by dose curve; note: nearly all actives have a fitted effect of over 60% in size
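HEK293 cells stably expressing human Npr1 and cGMP GloSensor pGS-40F, loaded 2 h with 2% GloSensor reagent, given compound 30 min at room temperature. Luminescence read before and 20 min after 0.1 nM hNppA.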
3T3 cytotox = NIH 3T3 cell cytotoxicity. Potency, µM (titrated, usually from 96.7 µM), without a hit: top-dose activity change, negative = cytotoxicity, usual class: inhibitors. NIH 3T3 viability, CellTiter-Glo ATP luminescence, 48-72 h. AID 1345082. 94,000 compounds, 4.3% hits; note: nearly all actives have a fitted effect of over 55% in size
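First NIH 3T3 cells are plated at 400 cells/well; next compound is pinned in; then plates incubate 48 or 72 hr at 37 °C; finally CellTiter-Glo is added and luminescence read after 10 min.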
HEK293 tox = kills HEK 293 cells. 94,000 compounds, 6.6% hits. AID 1345083. HEK 293 viability, ATP luminescence (CellTiter-Glo), 48-72 h. Potency, µM (doses to about 115 µM), for inactives: at the highest dose activity change, negative = cytotoxicity, most hits filed as inhibitors; note: nearly all actives have a fitted effect of over 60% in size
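Pintool-delivered compounds were incubated with HEK 293 cells (250 cells/well) at 37 degree Celsius for 48 or 72 hr. ATP-dependent luminescence (CellTiter-Glo) then reported remaining viable cells.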
Luciferase inh = Photinus pyralis luciferase inhibition | P08659 | purified P. pyralis luciferase, luminescence, biochemical | Potency, µM (series often up to 115 µM), most hits filed as inhibitors | 76,000 compounds, 2.5% hits | AID 1347043; note: nearly all actives have a fitted effect of over 65% in size
Target sequence (P08659 whole entry, looked up): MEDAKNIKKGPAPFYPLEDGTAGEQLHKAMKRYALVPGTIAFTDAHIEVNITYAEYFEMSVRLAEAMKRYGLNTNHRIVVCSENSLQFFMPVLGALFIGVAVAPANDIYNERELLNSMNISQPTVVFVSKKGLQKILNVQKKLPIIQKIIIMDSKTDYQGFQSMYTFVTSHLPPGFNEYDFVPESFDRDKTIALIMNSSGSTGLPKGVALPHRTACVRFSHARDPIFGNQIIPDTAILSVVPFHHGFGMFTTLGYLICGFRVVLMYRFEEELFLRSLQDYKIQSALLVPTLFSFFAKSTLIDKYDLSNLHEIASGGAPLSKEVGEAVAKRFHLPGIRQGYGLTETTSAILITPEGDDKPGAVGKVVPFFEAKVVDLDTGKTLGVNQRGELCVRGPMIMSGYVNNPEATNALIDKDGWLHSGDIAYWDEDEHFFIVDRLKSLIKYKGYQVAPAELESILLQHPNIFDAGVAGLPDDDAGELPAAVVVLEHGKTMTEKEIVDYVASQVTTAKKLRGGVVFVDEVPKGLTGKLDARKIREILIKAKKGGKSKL
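FLuc 10nM, D-luciferin 10uM, ATP 10uM, Mg acetate 10mM, Tris acetate pH 7.5, Tween/BSA; cpd qHTS; enzyme added last; CCD luminescence.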
Starred values were filed as active, the others as inactive; i = inactive; ? = inconclusive; · = no result given; ! = not active in a repeat; [ ] = dose if it differs, or a comment. The list is not random: actives were taken first. Their share in the collection is about 10%. Unless noted, calls come from the whole dose curve; as a rule, active = well fitted curve in the direction sought with a large enough effect; inconclusive = small, poorly fitted or top-dose-only effect, or another doubt; inactive = no such curve, though single readings can be large; an effect the other way counts as inactive or inconclusive. % is set by controls: 0 for no effect and ±100 for the full control effect; potency is the fitted concentration of half-maximal effect.

SMILES	GPT2 inhibitor	hNpr1 antagonist	3T3 cytotox	HEK293 tox	Luciferase inh
Cc1noc2c(N3CCN(Cc4ccccc4)CC3)cc(-c3ccsc3)nc12	2%[88.5 µM]	-27%[70.6 µM]	?	56µM*	i
CCNC(=O)N[C@@H]1C=C[C@@H](c2c(C)nn(-c3ccc(OC)cc3)c2C)C1	1%[88.5 µM]	10µM*	50µM*	?	?
Cc1ccc(NC(=O)c2ccc3c(c2)N(S(C)(=O)=O)CC3)cc1	i	?	-19%	?	1.3µM*
O=C(Nc1ccc(Cl)cc1)N1CCN(Cc2ccccc2-c2cccnc2)CC1	-10%	·	35µM*	?	·
CN(C)c1ccc(CN2CCNc3cnc(-c4ccccc4)cc3C2)cc1	i	-15%[70.6 µM]	?	100µM*	i
CC[C@H]1CN(S(=O)(=O)c2ccc(OC)cc2)CC[C@H]1CC(=O)N(C)CC#N	?	-1%[70.6 µM]	?	-2%[172 µM]	i
O=c1ncn(CC2CC2)c2ccc(-c3ccc(F)cc3F)nc12	-9%[88.5 µM]	0%[70.6 µM]	100µM*	-42%[172 µM]	i
Cc1cccc(-c2cccc(CN3CCC(NC(=O)c4ccc(Cl)nc4)CC3)c2)c1	1%	·	18µM*	14µM*	·
COc1ccc(-c2nnc([C@H]3CCN(S(C)(=O)=O)C3)o2)cc1	1%[88.5 µM]	0%[70.6 µM]	-18%[138 µM]	i	i
CC1(c2ccccc2)N(Cc2ccccc2F)C(=O)OC12CCN(c1cccnc1)CC2 (stereo not drawn)	-9%[88.5 µM]	-16%[70.6 µM]	89µM*	89µM*	i
Cc1c(Cl)cccc1NC(=O)C[C@H]1NC(=O)c2ccccc2NC1=O	2%	2%	?	45µM*	i
COc1cccc(N2CCN(c3nc(C(=O)NCc4ccco4)cs3)CC2)c1	-22%	-9%	?	45µM*	i
COc1ccc(Nc2ccnc(N3CCCC(C(=O)NCCCc4ccccc4)C3)n2)cc1 (stereo not drawn)	-8%	·	?	22µM*	·
COc1ccc(-c2nccn3cc(C(=O)NCc4nc5ccccc5n4C)nc23)cc1	-7%	?	?	28µM*	i
CSc1ccc(-c2noc(-c3ncn4c3COC(c3ccc(F)cc3)C4)n2)cc1 (stereo not drawn)	i	-4%	25µM*	32µM*	i
COCCN1CCNc2nc(COc3ccc(Oc4ccccc4)cc3)n(Cc3ccccc3)c2C1=O	-3%	-22%	45µM*	?	i
O=C(c1ccc2nnc(-c3ccc(Cl)cc3)n2c1)N1CCN(c2ncccn2)CC1	i	·	-23%	1%	·
COc1ccc(CC(=O)NC2CCN(Cc3cccc(-c4cccs4)c3)CC2)cc1	2%	·	-32%	-31%	·
c1ccc2sc(SSc3nc4ccccc4s3)nc2c1	4%[27.3 µM]	·	·	·	·
COc1ccc(NC(=O)c2cc(-c3ccccc3C(F)(F)F)nc3c2cnn3C)cc1OC	·	·	?	32µM*	·
O=C1c2c(nc(COc3ccc(F)cc3F)n2Cc2ccccc2)NCCN1CCOc1ccccc1	-10%	?	?	45µM*	i
CN1CCN(Cc2nnc(C(=O)N3CCC[C@@H]3c3ccc(Br)cc3)n2Cc2ccccc2)CC1	-27%	-14%	?	?	i
COC(=O)N1CCC2(C1)C(=O)N(CCc1ccccc1)c1ccccc12 (stereo not drawn)	-19%[88.5 µM]	0%	?	63µM*!	i
Cc1noc(-c2ccco2)c1C(=O)NCCC(c1ccccc1)c1ccccc1	2%	-14%	?	40µM*	i
COc1ccc(OC)c(-c2cnc3[nH]cc(CC(=O)NCc4cccnc4)c3c2)c1	4%[88.5 µM]	?	?	?	i
CCN1c2cc(C(=O)NCc3cccc(C(F)(F)F)c3)ccc2C(=O)N2CCCCCC21 (stereo not drawn)	i	?	?	18µM*	i
Cc1cc(C)cc(NC(=O)c2ccc3c(c2)N(C)C2CCCCN2C3=O)c1 (stereo not drawn)	i	-19%	?	?	?
